In PubChem BioAssay (NCATS):
Records with an inconclusive call do not appear. Activity calls are given as the source filed them. The call rests on the fitted dose curve; in most records, active means well fitted curve in the direction sought with a large enough effect; inconclusive means small, poorly fitted or top-dose-only effect, or another doubt; inactive means no such curve, though single readings can be large; an effect the other way counts as inactive or inconclusive.

Key:
[1] = Confirmation and Secondary Assay for Modulators of Hemoglobin Beta Chain Splicing at IVS2 654 locus (AID 910);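 further: HeLa cells stably carrying EGFP split by mutant beta-globin IVS2-654 intron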
In short: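 Readout: per-well total peak green fluorescence (488 nm ex, 500–520 nm em) from objects 5–250 µm, reflecting correct splicing of an EGFP-654 reporter. Compounds were applied for 2 days at 37 °C to overnight-plated HeLa EGFP-654 cells; controls were DMSO and 500 nM IVS2-654 PNA.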

[2] = Confirmation and Secondary Assay for Modulators of Hemoglobin Beta Chain Splicing at IVS2 705 locus (AID 930);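 further: HeLa cells stably expressing the EGFP-705 splicing reporter; GFP fluorescence per well restored by corrected splicing of the IVS2-705 intron in EGFP; series mostly up to about 46 µM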
In short: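 Read-out: total peak GFP fluorescence per well (488 nm excitation, 500-520 nm emission) by laser-scanning cytometry. Cells: HeLa EGFP-705 splicing reporter, 2 days compound exposure in Optimem/2% FCS.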

Furin (Homo sapiens) = Furin (Homo sapiens) (UniProt P09958); test: Furin counterscreen qHTS for Zika virus inhibitors (AID 1347149); further: nearly all actives have a fitted effect of over 70% in size; further: potency means the concentration at half of the fitted maximal effect
In short: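 Fluorogenic cleavage of BOC-RVRR-AMC (2 microM final, Km ~15 µM) was monitored (ex 340, em 450 nm) at 37C after 15 min RT preincubation of 5 nM furin with compounds in HEPES pH 7.0 buffer with CaCl2 and Triton X-100. Percent inhibition was fitted to a 4-parameter Hill curve.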

[3] = Confirmatory screen GU Rhodamine qHTS for Zika virus inhibitors qHTS (AID 1347157); further: nearly all actives have a fitted effect of over 70% in size; further: potency means the concentration at half of the fitted maximal effect
In short: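 A qHTS format was used, with compound concentrations ranging up to 114 microM. Each compound was preincubated with 25 nM NS2B-NS3 protease, and the substrate was then added at 1.5 microM. Curves were fitted with a 4-parameter Hill model.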

[4] = Confirmatory screen NINDS Rhodamine qHTS for Zika virus inhibitors (AID 1347161); further: nearly all actives have a fitted effect of over 60% in size; further: potency means the concentration at half of the fitted maximal effect
In short: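 Percent inhibition, normalized to uninhibited and enzyme-free controls, is fitted to a 4-parameter Hill equation. Fluorescence change comes from a 15-min cleavage of 1.5 microM bis-peptide Rhodamine110 substrate by 25 nM linked NS2B-NS3 at room temperature.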

[5] = Tertiary RLuc qRT-PCR qHTS assay for Zika virus inhibitors (AID 1347169); further: top concentration of the series differs between compounds; nearly all actives have a fitted effect of over 55% in size
In short: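 Orthogonal cell-based readout: luminescence measured 1-1.5 hrs after adding live-cell Renilla substrate to Vero cells that had been infected with ZIKV-RLuc (MOI 1-2) post-compound, incubated 48-72 hrs at 37 degrees C.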

[6] = target: Glutathione peroxidase 1 (Homo sapiens) (UniProt P07203); test: Primary qHTS Assay for Inhibitors of Recombinant Selenoprotein Glutathione Peroxidase 1 (GPX1) (AID 1845191); further: nearly all actives have a fitted effect of over 65% in size
In short: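 10 nM GPX1 + cpd, 30 min RT; start w/ 1 mM GSH, 0.5 mM cumene hydroperoxide, 0.5 mM NADPH, 100 nM GR, 0.01% BSA; buffer 50 mM Tris-HCl pH 7.5, 2 mM EDTA, 150 mM NaCl; Fl 340/450, 0 & 15 min.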

[7] = target: Calcium and integrin-binding protein 1 (Homo sapiens) (UniProt Q99828); test: Primary qHTS for Identification of Calcium Integrin Binding Protein 1 (CIB1) Competitor (AID 1508620);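 further: GST tagged CIB1 binding a fluorescein labelled alphaIIb integrin peptide tracer; top concentration of the series differs between compounds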
In short: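 CIB1-GST (1 uM final) and compound incubated 15 min at room temperature before adding FITC-alphaIIb peptide tracer (100 nM final). Competition for binding read by fluorescence polarization (ex 480, em 540) after another 15 min at room temperature.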

Measured: Potency

Furin (Homo sapiens), sequence (P09958 whole entry, looked up): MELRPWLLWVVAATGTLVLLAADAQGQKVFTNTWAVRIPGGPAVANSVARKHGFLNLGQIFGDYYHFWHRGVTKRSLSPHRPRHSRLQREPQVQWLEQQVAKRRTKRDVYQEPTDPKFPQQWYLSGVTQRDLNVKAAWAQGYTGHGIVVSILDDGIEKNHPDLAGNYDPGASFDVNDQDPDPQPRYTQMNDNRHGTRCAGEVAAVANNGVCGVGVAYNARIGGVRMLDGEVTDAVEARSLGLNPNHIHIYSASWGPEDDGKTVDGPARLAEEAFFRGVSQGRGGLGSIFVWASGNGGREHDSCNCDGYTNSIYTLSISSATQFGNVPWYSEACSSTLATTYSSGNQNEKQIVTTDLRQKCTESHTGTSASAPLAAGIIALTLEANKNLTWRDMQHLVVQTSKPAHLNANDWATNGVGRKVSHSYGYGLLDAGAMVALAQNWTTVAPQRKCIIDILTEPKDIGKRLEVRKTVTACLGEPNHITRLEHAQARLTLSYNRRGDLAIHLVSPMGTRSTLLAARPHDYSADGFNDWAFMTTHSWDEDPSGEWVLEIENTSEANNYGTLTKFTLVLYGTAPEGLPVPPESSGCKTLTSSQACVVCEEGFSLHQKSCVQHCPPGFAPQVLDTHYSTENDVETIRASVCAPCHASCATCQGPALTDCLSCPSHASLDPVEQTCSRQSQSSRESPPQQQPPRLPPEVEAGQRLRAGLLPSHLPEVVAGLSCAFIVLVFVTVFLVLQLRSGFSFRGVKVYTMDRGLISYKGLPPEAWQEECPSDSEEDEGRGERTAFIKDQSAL
Calcium and integrin-binding protein 1 (Homo sapiens), sequence (Q99828 whole entry, looked up): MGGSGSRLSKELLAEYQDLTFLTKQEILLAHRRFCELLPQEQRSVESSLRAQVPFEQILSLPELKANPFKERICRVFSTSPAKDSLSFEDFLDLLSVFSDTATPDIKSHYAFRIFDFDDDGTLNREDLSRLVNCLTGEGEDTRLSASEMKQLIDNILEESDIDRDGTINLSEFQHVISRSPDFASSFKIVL
Glutathione peroxidase 1 (Homo sapiens), sequence (P07203 whole entry, looked up): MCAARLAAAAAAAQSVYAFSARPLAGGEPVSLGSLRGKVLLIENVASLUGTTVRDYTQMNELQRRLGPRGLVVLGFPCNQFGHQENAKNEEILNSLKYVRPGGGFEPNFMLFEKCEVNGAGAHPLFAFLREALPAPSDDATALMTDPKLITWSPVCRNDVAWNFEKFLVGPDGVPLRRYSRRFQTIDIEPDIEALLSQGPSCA

NC(Cc1cc(I)c(Oc2cc(I)c(O)c(I)c2)c(I)c1)C(=O)O (configuration not stated)
active: [3] 31.6 µM | [4] 22.4 µM
inactive: [1] | [2] | Furin (Homo sapiens) | [5] | [6]

COc1ccc(S(=O)(=O)c2c(Nc3cccc(Cl)c3)sc(C(=O)c3ccccc3)c2N)cc1
inactive: [3] | [4] | [5]
active: Furin (Homo sapiens) 52.7 µM

CCOC(=O)c1c(-c2ccc(C)cc2)csc1NC(=O)c1cc(-c2ccc(Cl)cc2)on1
inactive: Furin (Homo sapiens) | [3] | [4] | [5]

O=c1oc2ccc3ccccc3c2cc1-c1nnc(Nc2ccc(Cl)cc2Cl)s1
inactive: Furin (Homo sapiens) | [3] | [4] | [5]

CC(NC(=O)C1CCN(S(=O)(=O)c2ccc3nc4c(c(C(=O)O)c3c2)CCCC4)CC1)c1ccccc1 (configuration not stated)
inactive: Furin (Homo sapiens) | [3] | [4] | [5]

Cc1c(Cl)cccc1NC(=O)CSc1ncccc1C(=O)Oc1ccccc1Cl
inactive: Furin (Homo sapiens) | [3] | [4] | [5]

O=C(OCC#CCSc1nnc(-c2ccccc2Cl)o1)c1ccc(F)cc1
inactive: Furin (Homo sapiens) | [3] | [4] | [5] | [7]

N#C/C(=C\c1ccc(Cl)cc1)c1nc(-c2cc3c(ccc4ccccc43)oc2=O)cs1
inactive: Furin (Homo sapiens) | [3] | [4] | [5]

O=C(OCC#CCSc1nnc(-c2cccc3ccccc23)o1)c1sc(Cl)c(Cl)c1Cl
inactive: [3] | [4] | [5] | [7]
active: Furin (Homo sapiens) 14.8 µM

O=C(OCC#CCSc1nnc(-c2cccc3ccccc23)o1)c1ccc(Cl)c(C(F)(F)F)c1
active: Furin (Homo sapiens) 52.7 µM | [3] 25.1 µM
inactive: [4] | [5]

O=C(OCC#CCSc1nnc(-c2cccc3ccccc23)o1)c1ccc(SC(F)(F)F)cc1
inactive: [3] | [4] | [5] | [7]
active: Furin (Homo sapiens) 52.7 µM

O=C(CSc1ncccc1C(=O)Oc1ccccc1Cl)Nc1ccccc1Cl
inactive: Furin (Homo sapiens) | [3] | [4] | [5]

COC(=O)c1ccc(NC(=O)CSc2ccc(-c3sc(-c4ccccc4)nc3C)nn2)cc1
inactive: [3] | [4] | [5]
active: Furin (Homo sapiens) 46.9 µM

COCCOC(=O)c1c(C)n(S(=O)(=O)c2ccc(C)cc2)c2ccc(NS(=O)(=O)c3ccc(C)cc3)cc12
inactive: Furin (Homo sapiens) | [3] | [4] | [5]
